M1 PAM parental = nonselective calcium activators in parental CHO-K1 cells, primary screen, counter-screen for M1 PAM project, cell-based, Fluo-8 calcium fluorescence, full deck, 1536-well | ATP EC20; 0% at ATP EC20, 100% at ATP max | 360,000 tested, 0.02% active | activation, % at 3 µM;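 active = activation above the run cutoff, the mean activation of all test compounds plus 3 SD, cut at about 40% in these data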;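 note: peak over basal fluorescence ratio in a 140 s read after ATP addition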
CHO-K1 Ca ag = counter-screen for M1 agonists: effect in parental CHO-K1 cells. activation, % at 3 µM. Fluo-8 calcium fluorescence; scaled to maximal ATP response, vehicle zero. AID 602248, 2012. 360,000 tested, 0.48% active; in the data active = activation above about 15%;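 note: untransfected CHO-K1 host cells lacking M1 receptor as counterscreen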
M1 ag = human M1 muscarinic receptor agonists, primary screen, Fluo-8 calcium fluorescence, CHO-K1 cells, HTS. CHO-K1 hM1, agonist mode; 0% DMSO, 100% acetylcholine EC100. Muscarinic acetylcholine receptor M1 (Homo sapiens), P11229. 360,000 tested, 0.33% active. activation, % at 3 µM;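 active = activation above the run's mean compound activation plus 3 SD, cut at about 16% in these data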;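 note: peak over basal fluorescence ratio within a 140 s kinetic read after compound addition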
Target sequence (P11229 whole entry, looked up): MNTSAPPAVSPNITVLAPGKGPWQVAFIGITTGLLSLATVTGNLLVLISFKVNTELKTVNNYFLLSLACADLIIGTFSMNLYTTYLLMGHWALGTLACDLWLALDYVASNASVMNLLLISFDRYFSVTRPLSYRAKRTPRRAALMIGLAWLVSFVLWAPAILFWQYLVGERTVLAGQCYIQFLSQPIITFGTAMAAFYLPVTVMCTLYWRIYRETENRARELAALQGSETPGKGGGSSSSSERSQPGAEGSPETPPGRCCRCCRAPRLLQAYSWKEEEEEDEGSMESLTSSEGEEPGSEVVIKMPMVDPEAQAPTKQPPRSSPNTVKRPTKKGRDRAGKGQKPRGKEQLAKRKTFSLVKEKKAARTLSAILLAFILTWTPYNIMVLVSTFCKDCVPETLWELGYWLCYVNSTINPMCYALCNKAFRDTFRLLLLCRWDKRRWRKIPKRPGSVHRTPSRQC
M1 antag = human M1 muscarinic receptor antagonists, primary screen, CHO-K1 cells, Fluo-8 calcium fluorescence, 1536-well; CHO-K1 hM1, ACh EC80 antagonist; inhibition, % at 3 µM; Muscarinic acetylcholine receptor M1 (Homo sapiens), P11229; AID 588852, 2011; 360,000 tested, 1.3% active;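 active = percent inhibition above its own plate's cutoff, namely the mean of that plate's compound wells plus 3 SD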;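 note: peak over basal fluorescence ratio during 140 s after agonist addition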
CHO-K1 Ca antag = nonselective inhibitor or artifact in parental CHO-K1 cells | ATP-induced calcium, Fluo-8 fluorescence | AID 602250 | 360,000 tested, 0.6% active | inhibition, % at 3 µM;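 active = inhibition above a per-plate cutoff, the plate's mean sample inhibition plus 3 SD, cut at about 24% in these data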
CHRM1 PAM = human M1 muscarinic receptor positive allosteric modulators, primary screen, CHO-K1 cells, Fluo-8 calcium fluorescence, 1536-well. Muscarinic acetylcholine receptor M1 (Homo sapiens), P11229. CHO-K1 hM1, ACh EC20; 0% = ACh EC20, 100% = maximal ACh. activation, % at 3 µM. 360,000 tested, 0.088% active; in the data active = activation above about 19%, passing the limit was not always enough
Each line names hits and unclear results; the compound was inactive in the other large screens. In the library only some 2.4% were active in any assay of this set; here they are far more common.

Cc1sc[n+](CC(=O)c2ccc(Br)cc2)c1C	none
CCN(CC)CCOC(=O)c1ccc(NC(=O)c2ccc(Cl)c(S(=O)(=O)N3CCCCCC3)c2)cc1	M1 antag 98
COC1Cc2ccccc2N(C(N)=O)c2ccccc21 (stereo not drawn)	none
CC(C)N1CCCC(C)(C(=O)Nc2cccc(Oc3ccccc3)c2)C1 (stereo not drawn)	M1 antag 35.9
CN(CC(=O)Nc1ccc(Cl)c(C(F)(F)F)c1)C(=O)COC(=O)C1CC2CCCC(C1)C2=O (stereo not drawn)	none
O=C(NC1CCCCC1)c1cc(S(=O)(=O)N2CCOCC2)ccc1Cl	none
O=S(=O)(NCCCc1ccccc1)c1ccccc1	none
CCN(CC)S(=O)(=O)c1ccc(C(=O)NCc2ccc3c(c2)cc(C)n3C)cc1	M1 antag 57
CCN(CC)S(=O)(=O)c1ccc(NC(=O)c2ccc(N(C)S(C)(=O)=O)cc2)cc1	none
OC(CN1CCOCC1)Cn1cnc2ccccc21 (stereo not drawn)	none
Cc1cc2oc(C(=O)Nc3ccc(S(N)(=O)=O)cc3)c(C)c2cc1Cl	CHO-K1 Ca antag 27.9
COCCn1c(SCc2ccc(C(=O)OC)o2)nc2ccccc2c1=O	none
CCOC(=O)C1=CNS(=O)(=O)NC1c1ccc(C(F)(F)F)cc1 (stereo not drawn)	none
O=Nc1c(O)n(Cc2ccc(Cl)c(Cl)c2)c2ccccc12	M1 ag 19.4, CHRM1 PAM 24.5
O=C(Nc1nc(-c2ccc(F)c(F)c2)cs1)c1cc([N+](=O)[O-])ccc1N1CCOCC1	none
COC(=O)C1=C(C)NC(C)=C(C(=O)OC)C1c1ccccc1OCc1c(C)no[n+]1[O-]	CHRM1 PAM 22.1
CCOc1ccc(CN(C)CC(=O)Nc2ccc(N3CCOCC3)cc2)cc1OC	CHO-K1 Ca ag 16
CCCC(C)C(=O)Nc1ccc(S(=O)(=O)N2CCCC2)cc1 (stereo not drawn)	none
CC1(C)CC(=O)C2=C(C1)NC(SCC(=O)Nc1ccccc1)=C(C#N)C21CCCCC1	none
CC(=O)N1CCc2ccc(S(=O)(=O)N3CCc4ccccc43)cc21	M1 antag 35
COc1ccc(Cn2c(C)nc([N+](=O)[O-])c2SCC(=O)O)cc1[N+](=O)[O-]	none
CN(C)C(CNC(=O)c1ccc(Br)cc1)c1ccco1 (stereo not drawn)	none
Cc1ccc(-c2nn(-c3ccccc3)cc2C(=O)Nc2ccc(C)c(S(=O)(=O)N3CCOCC3)c2)cc1	CHO-K1 Ca antag 24
CN1CCC(N(C)C(=O)c2ccc(Cl)c(S(=O)(=O)N3CCc4ccccc43)c2)CC1	none
COC(=O)c1cc2ccsc2n1Cc1nc(-c2ccc(OC)cc2)oc1C	M1 antag 45
COC(=O)c1cc[n+](CC(=O)c2ccccc2)cc1	M1 ag 30
CN(C)CCN(C(=O)c1cccc2ccccc12)c1nc2cc3c(cc2s1)OCO3	M1 antag 46.8
CN(C)CCNC(=O)c1ccc(COc2ccc(Cl)cc2Cl)cc1	M1 antag 31.4
CCOc1ccccc1OCCCC(=O)N1CCN(S(=O)(=O)c2ccc(Cl)cc2)CC1	none
CCCCn1c(N)c(N(CCOC)C(=O)C(C)N2C(=O)c3ccccc3C2=O)c(=O)[nH]c1=O (stereo not drawn)	none
CC(C)(C)N(Cc1ccccc1)C(=O)c1ccc(Br)o1	none
COc1c(NC=O)c2c(c([N+](=O)[O-])c1OC)C(=O)OC2	none
CCCCN(Cc1nc2ccccc2c(=O)[nH]1)C(=O)CN1C(=O)NC2(CCCCC2)C1=O	none
CC(C)(C)NC(=O)COC(=O)c1c2c(nc3ccccc13)CCC2	M1 antag 31.4
Cc1ccsc1/C=N/NC(=O)c1nnn(-c2nonc2N)c1C(C)C	none
O=C(COC(=O)C12CC3CC(CC(Br)(C3)C1)C2)N1CCOCC1	CHO-K1 Ca ag 17
Cc1nc2c(-c3ccc(F)cc3)c(C)nn2c(C)c1CCC(=O)Nc1ccccc1	none
CCOC(=O)Nc1cccc(OCC(=O)Nc2ccccc2OCC)c1	CHO-K1 Ca antag 24.1
COc1ccccc1CNC(=O)COC(=O)c1nccnc1N	none
Cc1nc2ccccc2n1Cc1ccc(Br)cc1	CHO-K1 Ca antag 31
CN1OC[C@@H]2CN(C(=O)C(C)(C)C)[C@H](c3ccc(-c4cccnc4)cc3)C[C@@H]21	CHO-K1 Ca antag 30.2
Cc1nn(C)cc1CN(C)C(=O)c1cc(-c2ccccc2)nc2ccc(Br)cc12	M1 antag 34.3
CN(Cc1nccs1)C(=O)c1ccc2nc(Cc3ccccc3F)oc2c1	none
COc1ccc(Br)c(OC)c1C(=O)NC(=O)Nc1nc(C)cc(C)n1	none
N#Cc1ccc(OCC(O)CN2CCC(C(O)(c3ccccc3)c3ccccc3)CC2)cc1 (stereo not drawn)	M1 antag 32
COc1ccc(NC2CCCN(C(=O)CN3C(=O)c4ccccc4C3=O)C2)cc1OC (stereo not drawn)	none
CN(c1ccccc1)S(=O)(=O)c1ccc(C(=O)NCC(c2ccco2)N2CCCCC2)cc1 (stereo not drawn)	M1 antag 36
CC(C)(C)c1ccccc1OCCN1CCCC1	M1 antag 43
Cc1ccc(Cl)cc1N1CCN(C(=O)CN2C(=O)c3cccc4cccc2c34)CC1	CHO-K1 Ca antag 26
O=[N+]([O-])c1ccc(Nc2ccccc2)c2nonc12	none
CCN(CC)CCNCC(O)(c1ccc(Cl)cc1)c1ccc(Cl)cc1	M1 antag 51
COc1cc2[nH]c(=O)n(CCCC(=O)N3CC=C(c4ccccc4)CC3)c(=O)c2cc1OC	M1 antag 32
COc1ccc(C(=O)NCC(c2cccs2)N2CCc3ccccc32)cc1OC (stereo not drawn)	CHO-K1 Ca antag 24
Cc1nc2c(-c3ccccc3)c(C)nn2c(C)c1CCC(=O)NCc1ccco1	none
O=C(NNC(=S)NC(=O)c1ccc(Br)cc1)c1ccc([N+](=O)[O-])cc1	M1 ag 47
COC(=O)CNC(=O)Cn1c(=O)n(Cc2ccc(F)cc2)c(=O)c2sccc21	none

Screening results deposited in PubChem by The Scripps Research Institute Molecular Screening Center.
